The values that follow come from PubChem BioAssay (NCATS).

Records with an inconclusive call do not appear. Active and inactive are the calls of the source. Calls follow the shape of the full dose curve.
% is scaled to controls: 0 for no effect and ±100 for the full control effect; potency is read from the fitted curve at half-maximal effect.

The experiment is described as follows: Natriuretic polypeptide receptor (hNpr1) antagonism - Pilot counterscreen GloSensor control cell line (AID 1347045). Particulars: HEK293 cGMP GloSensor cells, SNP-stimulated luminescence, 20 min; series mostly up to 38.3 µM; activity change, negative = inhibition: at the top concentration. As for the experimental part:
F. Fan, B. F. Binkowski, B. L. Butler, P. F. Stecha, M. K. Lewis, K. V. Wood, Novel genetically encoded biosensors using firefly luciferase. ACS Chem Biol 3, 346-351 (2008).
PROTOCOL TABLE (as described by Inglese J, Shamu CE and Guy RK. 2007)
SEQUENCE No. (e.g., 1, 2, 3, etc.); […] (e.g., Cells, Incubation, Reagent, etc.); VALUE and DESCRIPTION.
1. Cells. Seed 1500 HEK293 cGMP-sensor cells per well in 4uL into Greiner 1536-well white/solid bottom high base, TC plates.
2. Incubation. Incubate plated cells at 37C in 5% CO2, 95% RH overnight.
3. Reagent. Add 1uL per well GloSensor reagent from Promega (2% final concentration) or CO2 independent media vehicle control to respective columns of Greiner 1536-well plates.
4. Incubation. Incubate plated cells at room temperature for 2 h, protect from light.
5. Compounds. Library compounds and DMSO vehicle control added at 23nL per well, transferred by Pin Tool.
6. Incubation. Incubate plated cells for 30 min. at room temperature, protect from light.
7. Detector. GloSensor baseline pre-read luminescence measured using CCD-based camera (Viewlux).
8. Compound. Add 1uL of sodium nitroprusside (SNP) to 50 uM final concentration to stimulate soluble guanylyl cyclase (GC) or CO2 independent media as vehicle control.
9. Incubation. Incubate treated cells at room temperature for 20 min., protect from light.
10. Detector. GloSensor post-SNP luminescence measured using CCD-based camera (Viewlux).
NOTES (numbers refer to Sequence numbers above; values are from representative experiments)
1. HEK293 cells expressing GIP/pGS-40F were grown to 85-95% confluence (48-72 h) in T175 culture flasks (CO2 independent media supplemented with 10% FBS, 1% Pen/Strep antibiotics, and 1 ug/mL puromycin). Trypsinize and harvest cells from T175 culture flasks and filter through 40 um cell strainer. Cells counted with Invitrogen Countess (30,000,000 - 50,000,000 cells/flask).
2. Cells incubated for 24 h. at 37C in 95% RH incubator with metal lid having gas-exchange holes.
3. Prepare GloSensor Reagent (Promega): Reconstitute GloSensor luciferase substrate by adding 8.2mL Hepes buffer to 250mg substrate, mix well, protect from light and stored at -80C. Prepare a fresh 12% GloSensor solution in CO2 independent supplemented plating media (see above). Mix well and store at ambient temperature, protected from light. 1uL 12% GloSensor Luciferase Reagent added (2% final concentration) to respective columns of 9 x 1536-well Greiner plate with BioRaptr, 1uL CO2 independent plating media added to respective columns as vehicle control with BioRaptr.
4. Cells incubated for 2 h. at ambient temperature, protected from light with metal lid having gas-exchange holes.
5. 23nL of LOPAC128 library compounds (7 plates) or DMSO vehicle control transferred to 9 Greiner white/solid bottom high base, TC plates in 7 interplate 1:5 titrations (see Yasgar, A. et al. 2008) with Pintool. Two of the 9 plates are DMSO-only in compound field at beginning and end of compound library-treated plates.
6. Cells incubated for 30-50 min. at ambient temperature protected from light with metal lid having gas-exchange holes.
7. Read GloSensor + Antagonist/Compound baseline Luminescence on the ViewLux [Exposure, 30 s; Gain, High; Speed, Slow; Binning, 2X]
8. SNP solution prepared at 500 mM (in H2O) stock concentration. From this a working dilution was prepared at 300 uM in CO2 Independent media. 1uL of 300 uM SNP (50 uM final concentration) or CO2 Independent media vehicle control dispensed into respective columns of 9 x Greiner 1536-well white/solid bottom, tissue culture plates with BioRaptr.
9. Cells incubated for 20 min. at ambient temperature, protected from light with metal lid having gas-exchange holes.
10. Read final luminescence on the ViewLux. [Exposure, 30 s; Gain, High; Speed, Slow; Binning, 2X.]
[…]
Background: Counterscreens check selectivity or assay interference.
For the molecule `OCc1ccc(-c2nn(Cc3ccccc3)c3ccccc23)o1`, the “activity change, negative = inhibition” value is 82.9% (inactive). As to `Cc1ccc(S(=O)(=O)N[C@@H](Cc2ccccc2)C(=O)CCl)cc1`, the Potency is 3.29 µM (active). Regarding `CCN1CCCC1CNC(=O)c1cc(S(N)(=O)=O)ccc1OC` (centres undefined), the “activity change, negative = inhibition” value is 9.19% (inactive). `CC1CC2C3CCC4=CC(=O)C=C[C@]4(C)[C@@]3(F)[C@@H](O)C[C@]2(C)[C@@]1(O)C(=O)CO` (some centres undefined): the “activity change, negative = inhibition” value is 5.49% (inactive). The same measure, in the same setting: under `O=C(O)C1CCCN(CCC=C(c2ccccc2)c2ccccc2)C1` (centres undefined) stands 2.64% (inactive). On the same count and under the same terms, with `COc1cc2ncnc(Nc3cccc(Cl)c3)c2cc1OC` the figure was 17.1% (inactive); with `COc1cc2nc(N3CCCN(C)CC3)nc(NC3CCN(Cc4ccccc4)CC3)c2cc1OC`, -14.6% (inactive); with `NC(=O)c1ccc2[nH]ccc2c1`, 9.87% (inactive). The same measure, in the same setting: with `NC(=O)c1cccc(N)c1` the figure was -2.31% (inactive); with `N[C@@H](Cc1ccc(O)c(O)c1)C(=O)O`, 4.55% (inactive). With `CC(C)NCC(O)c1ccc(NS(C)(=O)=O)cc1` (centres undefined), the “activity change, negative = inhibition” value was -0.724% (inactive). On the same count and under the same terms, with `Nc1nc(N)c2nc(CNc3ccc(C(=O)NC(CCC(=O)O)C(=O)O)cc3)cnc2n1` (centres undefined) the figure was 22.6% (inactive); with `CCCCS(=N)(=O)CCC(N)C(=O)O` (centres undefined), -0.115% (inactive). With `CC1=C(C(=O)O)N2C(=O)[C@@H](NC(=O)C(N)c3ccccc3)[C@H]2SC1` (some centres undefined), the “activity change, negative = inhibition” value is -2.66% (inactive).
